Test results published in PubChem BioAssay AID2284156 (EPA ToxCast).
Activity calls are given as the source filed them. The calls were made as follows: active = hit-call score of the fitted dose curve at least 0.9, where 1 is the maximum; inactive = score below 0.9.

The compounds below were run against Muscarinic acetylcholine receptor M5 (Homo sapiens) (UniProt P08912) (assay: ERF_FR_GPCR_hCHRM5: Eurofins (ERF) G Protein-Coupled Receptor (GPCR) Radioligand Binding LeadHunter Assay for human Muscarinic Acetylcholine Receptor M5 Antagonism, conducted at France lab site).
Sequence of Muscarinic acetylcholine receptor M5 (Homo sapiens) (P08912 whole entry, looked up): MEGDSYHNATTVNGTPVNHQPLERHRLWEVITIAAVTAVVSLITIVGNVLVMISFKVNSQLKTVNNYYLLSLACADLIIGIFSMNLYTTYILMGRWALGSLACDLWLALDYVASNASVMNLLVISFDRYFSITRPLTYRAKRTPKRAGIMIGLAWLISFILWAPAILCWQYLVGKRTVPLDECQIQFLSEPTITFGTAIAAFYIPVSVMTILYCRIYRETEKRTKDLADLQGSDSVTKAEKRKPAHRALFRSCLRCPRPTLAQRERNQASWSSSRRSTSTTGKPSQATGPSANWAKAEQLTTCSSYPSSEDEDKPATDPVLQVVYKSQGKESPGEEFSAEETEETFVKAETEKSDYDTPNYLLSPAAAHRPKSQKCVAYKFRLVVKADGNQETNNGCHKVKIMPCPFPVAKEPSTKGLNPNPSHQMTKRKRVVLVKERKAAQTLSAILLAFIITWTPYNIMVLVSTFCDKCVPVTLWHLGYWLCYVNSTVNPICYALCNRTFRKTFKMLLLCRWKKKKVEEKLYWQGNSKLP
Procedure: ERF_FR_GPCR_hCHRM5 is a biochemical, single-readout assay that uses extracted gene-proteins in a cell-free assay. Measurements were taken 1 hour after chemical dosing in a 96-well plate. See M5 Human Acetylcholine (Muscarinic) GPCR Binding (Antagonist Radioligand) Assay, Cerep.ERF_FR_GPCR_hCHRM5 is an assay component calculated from the ERF_FR_GPCR_hCHRM5 assay. It is designed to measure radioligand binding using a type of binding reporter as detected by scintillation counting with radiometry technology.Data from the assay component ERF_FR_GPCR_hCHRM5 was analyzed at the assay endpoint, ERF_FR_GPCR_hCHRM5, in the positive analysis fitting direction relative to DMSO as the negative control and baseline of activity. Using a type of binding reporter, loss-of-signal activity can be used to understand changes in binding as they relate to gene CHRM5. To generalize the intended target to other relatable targets, this assay endpoint is annotated to the gpcr intended target family, where the subfamily is acetylcholine (Muscarinic).
Human cells are incubated for 60 minutes at room temprature with [3H]4-DAMP ligand (0.3 nM) and 4-Damp methiodide as control inhibitor.Test Sample Requirements: Minimum for 1) Screen: 60 ul of 10 mM stock -OR- 1 mg (pre-weighed) for 10 uM final testing. 2) Dose Response: 90 ul of 10 mM stock -OR- 1 mg (pre-weighed) for a top concentration at 10 uM.

Row | SMILES | outcome
1 | O=C(/C=C/c1ccc(O)cc1)CC(=O)/C=C/c1ccc(O)cc1 | inactive
